For assay [1], the target named is 3',5'-cyclic-AMP phosphodiesterase 4B (Homo sapiens) (UniProt Q07343). The assay is described as follows: qHTS Assay for Inhibitors of PDE-IV (AID 607; active = well fitted activation curve with a large enough effect in the main read-out, with a control signal flat, not every such curve was filed as active; also: % of control where 0% means no effect). The gist of the method:
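ACTOne HEK293 cells carry a modified cAMP-gated CNG channel and express endogenous PDE4; plated 1000 cells/well, compounds up to 22.9 uM final. Membrane-potential dye fluorescence (ex 535/em 590) was read; parental cells received 10 uM forskolin + 100 uM RO 20-1724.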

In assay [2] the target is Cytochrome P450 2C9 (Homo sapiens) (UniProt P11712). The experiment in a line: qHTS Assay for Inhibitors and Substrates of Cytochrome P450 2C9 (AID 883). Also: potency is read from the fitted curve at half-maximal effect; nearly all actives have a fitted effect of over 60% in size. The gist of the method: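 CYP2C9 deoxyluciferin hydroxylation, 37C, 60 min with NADPH regeneration; 10nM enzyme, 100uM Luciferin-H (KM). Glo detection reagent stopped reaction; luminescence normalized to sulphaphenazole (57uM) full inhibition.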
In general terms: qHTS replaces the single test concentration by a dilution series.

Assay [3] deals with Cytochrome P450 3A4 (Homo sapiens) (UniProt P08684). The assay is described as follows: qHTS Assay for Inhibitors and Substrates of Cytochrome P450 3A4 (AID 884). Also: % is scaled to controls: 0 for no effect and ±100 for the full control effect; nearly all actives have a fitted effect of over 50% in size. The gist of the method:
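Luminescent readout of luciferin produced by CYP3A4 (20 nM) dealkylation of Luciferin-PPXE, 25 uM (its KM). NADPH-driven reaction ran 60 min at RT after 10 min compound preincubation; data scaled to 57 uM ketoconazole as 100% inhibition.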

For assay [4], the target named is Cytochrome P450 2D6 (Homo sapiens) (UniProt P10635). The experiment in a line: qHTS Assay for Inhibitors and Substrates of Cytochrome P450 2D6 (AID 891). Also: nearly all actives have a fitted effect of over 60% in size. Also: potency is read from the fitted curve at half-maximal effect. Put shortly: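 Luminescent read-out of luciferin formed by 5 nM human CYP2D6 demethylating 30 uM Luciferin-ME EGE (Km level) over 60 min at room temperature after NADPH regeneration addition. Data normalized to full inhibition by 1.43 uM quinidine.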

The nature of assay [5]: Cell Viability - Mesenchymal (AID 546).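 Also: cells exposed to compound for 40 hours before reading.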 Also: potency is read from the fitted curve at half-maximal effect. As to conditions: mesenchymal cells viability, qHTS; activity change, negative = cytotoxicity: at 91.7 µM (top of the series). The gist of the method:
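In this qHTS cytotoxicity format, glomerulus-derived human mesenchymal kidney cells received compound for 40 hr, then luciferase-based ATP quantitation. Concentration-response data were fitted with the Hill equation.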

The nature of assay [6]: Cellular Toxicity (caspase-3) HepG2 (AID 654). Also: potency is read from the fitted curve at half-maximal effect.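 As to caspase-3 activation: cells exposed to compound for 16 hours before reading.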 Put shortly: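 Luminescent Caspase-Glo 3/7 readout after 16 hr compound exposure of human hepatocellular carcinoma HepG2 cells at 37 °C; qHTS concentration-response, normalized DMSO = 0%, 100 uM tamoxifen = 100%; AC50 by standard Hill equation.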
Assay [7] is described as follows: Cellular Toxicity (caspase-3) Jurkat (AID 655).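 Also: cells exposed to compound for 16 h at 37 °C before reading.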 Particulars: Jurkat caspase-3 activation, luminescence, DMSO = 0%, tamoxifen = 100%; at 92.2 µM (top of the series). Put shortly: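 qHTS in human Jurkat T-cell leukemia line: 16 hr compound treatment at 37 °C, caspase-3/7 activity measured by Caspase-Glo luminescence. AC50 derived from Hill equation.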
Assay [8] is described as follows: Cellular Toxicity (caspase-3) HUV-EC-C (AID 656). Also: potency is read from the fitted curve at half-maximal effect. The gist of the method: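 Concentration-dependent caspase 3/7 induction was assessed in HUV-EC-C cells exposed for 16 hours. Data scaled between DMSO and tamoxifen (100 uM) controls.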
The nature of assay [9]: Cellular Toxicity (caspase-3) MRC-5 (AID 659). Also: potency is read from the fitted curve at half-maximal effect. As to conditions: Potency: caspase-3 activation. The gist of the method:
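Apoptosis readout in MRC-5 cells: luciferase light generated after caspase 3/7 cleaves a peptide-aminoluciferin substrate, measured post 16 hr compound incubation at 37 °C.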

Assay [10] in a line: Cellular Toxicity (caspase-3) Mesangial (AID 660).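 Also: combined caspase 3 and 7 activity read by Caspase-Glo luminescence; cells exposed to compound for 16 h before the caspase read.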 Particulars: mesangial cells, normalized: DMSO 0%, 100 µM tamoxifen 100%; at 91.7 µM (top of the series). The gist of the method: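 Luminescent Caspase-Glo 3/7 readout (aminoluciferin substrate cleavage, 20 min RT) after 16 h compound exposure at 37 °C of normal human mesangial cells. Signal increase normalized between DMSO basal and 100 uM tamoxifen; Hill-equation AC50.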

A short description of assay [11]: Cellular Toxicity (caspase-3) H-4-II-E (AID 663).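 Also: cells exposed to compound for 16 hr before readout.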 Particulars: H-4-II-E rat hepatoma, scaled: DMSO 0%, 100 µM tamoxifen 100%; at 92.2 µM (top of the series). The gist of the method:
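Caspase 3/7 activation measured in H-4-II-E cells in complete culture medium after 16 hr treatment at 37 °C, using luciferase-coupled substrate readout; AC50 values come from Hill-equation fits of normalized concentration-response data.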

Assay [12] is described as follows: Cellular Toxicity (caspase-3) Hek293 (AID 664).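 Also: cells exposed to compound for 16 h at 37 °C before readout.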 Also: potency is read from the fitted curve at half-maximal effect. As to conditions: HEK293 caspase-3 activation; caspase-3 activation: at 92.2 µM (top of the series), DMSO = 0%, 100 µM tamoxifen = 100%. Put shortly: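 Luminescent Caspase-Glo 3/7 readout (aminoluciferin release) in HEK293 cells after 16 h compound treatment, 37 °C. Normalization: DMSO = basal, 100 uM tamoxifen = 100% stimulation. Concentration-response fitted with standard Hill equation for AC50.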

Assay [13] can be described thus: Cellular Toxicity (caspase-3) N2a (AID 665).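 Also: compound exposure lasted 16 h at 37 °C before readout.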 Also: potency is read from the fitted curve at half-maximal effect. Particulars: Potency: caspase-3 activation. The gist of the method: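 Luminescent Caspase-Glo 3/7 readout in N2a mouse neuroblastoma cells after 16 h compound exposure at 37 °C. Signal scaled to DMSO (basal) and 10 uM staurosporine (100%). Concentration-response fitted with Hill equation for AC50.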
The nature of assay [14]: Cellular Toxicity (caspase-3) NIH 3T3 (AID 666). The gist of the method:
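NIH 3T3, 1000 cells/well, 5 hr settle then 16 hr compound at 37°C; Caspase-Glo 3/7, 20 min RT, luminescence. DMSO = basal, 100 uM tamoxifen = 100%. Hill-equation AC50, qHTS.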

Assay [15] in a line: Cellular Toxicity (caspase-3) Renal Proximal Tubule (AID 667).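 Also: cells exposed to compound for 16 hours at 37 °C before detection.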 Also: potency is read from the fitted curve at half-maximal effect. As to conditions: Potency: caspase-3 activation. Put shortly:
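Caspase-Glo 3/7 read-out, rat primary kidney proximal tubule cells. Compound exposure 16 h, 37 °C; detection after 1 h at RT. Activity scaled to DMSO and 10 uM staurosporine.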

Assay [16] is described as follows: qHTS Assay for Identification of Small Molecule Antagonists for NFkB Signaling Pathway (AID 895; active = well fitted inhibition curve with a large enough effect in the signal ratio, with a control signal flat, not every such curve was filed as active; the % refers to the signal ratio; also: potency is read from the fitted curve at half-maximal effect). The gist of the method:
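NFkB-bla ME-180 cervical carcinoma cells with beta-lactamase reporter under NFkB response element; compounds added, then TNF alpha at 10 pM final (EC50), 5 h at 37 C. LiveBLAzer substrate 2 h, room temperature; emission 460/530 nm at 405 nm excitation.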

Assay [17] is described as follows: Cellular Toxicity (caspase-3) SHSY5Y (AID 657).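 Also: cells exposed to compound for 16 hours at 37 °C.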 The gist of the method: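 Readout: caspase-cleaved peptide-aminoluciferin substrate driving luciferase light in SH-SY5Y neuroblastoma cells after 16 h treatment. Response normalized to DMSO and 10 uM staurosporine controls.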
A short description of assay [18]: Cellular Toxicity (caspase-3) BJ (AID 658). The gist of the method: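 Plated BJ cells (1000/well) rested 5 hr, received compound for 16 hr at 37 °C, then Caspase-Glo 3/7 reagent for 1 hr at room temperature before luminescence reading.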
In assay [19] the target is Cytochrome P450 3A4 (Homo sapiens) (UniProt P08684). The assay is described as follows: qHTS Assay for Activators of Cytochrome P450 3A4 (AID 885). Also: nearly all actives have a fitted effect of over 65% in size. The gist of the method: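 CYP3A4 activity: Luciferin-PPXE O-dealkylation, 25uM substrate, 200mM KPO4, RT throughout. Read-out is luciferase luminescence; higher values reflect activation.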

Unmarked numbers belong to inactive results. Inconclusive results are not listed. Calls of active or inactive are those of the source. Unless noted, calls follow the shape of the dose curve; as a rule, active = well fitted curve in the direction sought with a large enough effect; inconclusive = small, poorly fitted or top-dose-only effect, or another doubt; inactive = no such curve, though single readings can be large; an effect the other way counts as inactive or inconclusive.

Our source for the outcome, Potency and caspase-3 activation values is PubChem BioAssay (NCATS).

3',5'-cyclic-AMP phosphodiesterase 4B (Homo sapiens), sequence (Q07343 whole entry, looked up): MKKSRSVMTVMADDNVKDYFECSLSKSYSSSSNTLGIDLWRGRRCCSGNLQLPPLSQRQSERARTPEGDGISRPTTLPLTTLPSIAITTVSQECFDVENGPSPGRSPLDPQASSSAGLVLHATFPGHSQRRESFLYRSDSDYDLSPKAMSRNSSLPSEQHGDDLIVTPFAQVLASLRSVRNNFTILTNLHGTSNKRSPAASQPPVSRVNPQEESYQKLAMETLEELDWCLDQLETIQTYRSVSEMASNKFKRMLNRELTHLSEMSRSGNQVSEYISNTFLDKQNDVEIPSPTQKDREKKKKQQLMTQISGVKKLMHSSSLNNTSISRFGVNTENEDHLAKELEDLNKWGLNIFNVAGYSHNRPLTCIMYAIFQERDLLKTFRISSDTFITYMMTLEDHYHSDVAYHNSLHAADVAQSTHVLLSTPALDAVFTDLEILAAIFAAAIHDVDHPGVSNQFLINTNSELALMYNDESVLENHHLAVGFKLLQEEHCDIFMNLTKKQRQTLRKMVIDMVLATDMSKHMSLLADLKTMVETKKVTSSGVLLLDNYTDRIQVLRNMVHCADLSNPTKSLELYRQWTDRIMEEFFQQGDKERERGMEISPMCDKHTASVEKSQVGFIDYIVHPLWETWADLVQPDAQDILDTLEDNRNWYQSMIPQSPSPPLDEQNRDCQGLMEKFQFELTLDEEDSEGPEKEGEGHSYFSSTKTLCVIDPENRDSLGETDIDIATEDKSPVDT
Cytochrome P450 3A4 (Homo sapiens), sequence (P08684 whole entry, looked up): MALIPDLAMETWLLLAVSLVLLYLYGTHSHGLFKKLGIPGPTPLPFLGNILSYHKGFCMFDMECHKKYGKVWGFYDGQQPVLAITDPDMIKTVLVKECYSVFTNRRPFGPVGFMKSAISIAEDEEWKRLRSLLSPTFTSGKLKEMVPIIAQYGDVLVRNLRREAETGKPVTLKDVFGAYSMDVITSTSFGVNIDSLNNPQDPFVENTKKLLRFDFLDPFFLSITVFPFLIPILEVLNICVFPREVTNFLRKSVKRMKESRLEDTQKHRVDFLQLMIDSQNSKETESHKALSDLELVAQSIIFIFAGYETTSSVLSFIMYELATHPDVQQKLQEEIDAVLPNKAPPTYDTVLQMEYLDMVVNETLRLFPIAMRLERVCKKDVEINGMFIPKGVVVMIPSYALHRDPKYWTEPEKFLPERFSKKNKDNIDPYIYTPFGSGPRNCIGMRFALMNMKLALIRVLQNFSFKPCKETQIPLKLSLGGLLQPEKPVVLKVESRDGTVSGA
Cytochrome P450 2C9 (Homo sapiens), sequence (P11712 whole entry, looked up): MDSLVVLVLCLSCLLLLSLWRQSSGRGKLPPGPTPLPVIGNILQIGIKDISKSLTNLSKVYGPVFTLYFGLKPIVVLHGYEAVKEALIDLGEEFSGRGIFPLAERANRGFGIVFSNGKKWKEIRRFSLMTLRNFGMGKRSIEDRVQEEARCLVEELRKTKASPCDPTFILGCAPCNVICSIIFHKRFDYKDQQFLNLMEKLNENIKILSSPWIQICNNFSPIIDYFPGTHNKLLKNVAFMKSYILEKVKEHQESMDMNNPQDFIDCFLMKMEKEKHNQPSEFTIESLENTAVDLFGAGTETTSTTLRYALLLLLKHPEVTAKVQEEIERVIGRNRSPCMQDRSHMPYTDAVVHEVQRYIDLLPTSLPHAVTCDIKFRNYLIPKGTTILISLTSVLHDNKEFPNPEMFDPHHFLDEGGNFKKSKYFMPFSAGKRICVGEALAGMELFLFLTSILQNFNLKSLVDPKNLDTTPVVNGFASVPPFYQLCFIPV
Cytochrome P450 2D6 (Homo sapiens), sequence (P10635 whole entry, looked up): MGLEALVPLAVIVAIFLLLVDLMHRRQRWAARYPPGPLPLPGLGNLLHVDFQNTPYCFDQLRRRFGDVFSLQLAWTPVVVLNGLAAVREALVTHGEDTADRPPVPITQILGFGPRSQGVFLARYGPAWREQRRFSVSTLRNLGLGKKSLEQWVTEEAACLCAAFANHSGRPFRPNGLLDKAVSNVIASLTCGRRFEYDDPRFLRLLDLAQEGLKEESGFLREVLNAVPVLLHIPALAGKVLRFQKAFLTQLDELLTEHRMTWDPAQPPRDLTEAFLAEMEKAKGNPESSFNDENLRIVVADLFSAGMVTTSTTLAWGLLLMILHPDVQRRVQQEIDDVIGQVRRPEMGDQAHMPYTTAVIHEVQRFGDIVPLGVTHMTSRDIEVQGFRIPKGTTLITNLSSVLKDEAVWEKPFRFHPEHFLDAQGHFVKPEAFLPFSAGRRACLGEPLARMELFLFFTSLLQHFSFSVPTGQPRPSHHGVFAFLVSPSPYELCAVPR

On to `O=C(O)CCc1nc(-c2ccccc2)c(-c2ccccc2)o1`, for which, in [1], the compound was classed as inactive.

For `CC(C)OC(=O)C(C)(C)Oc1ccc(C(=O)c2ccc(Cl)cc2)cc1`, in [1], the compound was called inactive. In addition, the Potency in assay [2] was 5.01 µM (active). Besides, the Potency result in [3] and in assay [4] was “inactive” throughout.

For `NC(N)=Nc1nc(CSCC/C(N)=N/S(N)(=O)=O)cs1`, in assay [1], the outcome was inactive.

As for `CC1=C(/C=C/C(C)=C/C=C/C(C)=C/C(=O)Nc2ccc(O)cc2)C(C)(C)CCC1`, the Potency in assay [5], in [6], in assay [8], in [9], in [12] and in assay [13] was 31.6 µM (active) throughout. For the same compound, the Potency in [15] is 31.6 µM (active); in assay [16], 6.31 µM (active). The values for the caspase-3 activation in assay [7], in assay [10] and in assay [11] were -0.319% (active), 91% (active) and 91.2% (active), respectively. In [14], the compound was called inactive.

Turning to `O=c1c(O)c(-c2ccc(O)cc2)oc2cc(O)cc(O)c12`, the Potency result in [5], in [6], in assay [8], in assay [9], in assay [12] and in [13] was “inactive” each time. In addition, in assay [15], the Potency result is “inactive”. Further, the result in [1], in assay [17], in [18], in assay [14] and in [19] was inactive. The results for the caspase-3 activation in assay [7] and in [10] were 1.17% and -0.85%, respectively. Besides, the Potency in [2] and in assay [4] was 15.8 µM (active) each time.

Take `O=C(O)Cc1cccc2ccccc12`: the Potency entry in assay [5], in [6], in [8], in assay [9], in assay [12] and in assay [13] was “inactive” in each case. The Potency result in assay [15] and in assay [3] was “inactive” throughout. Besides, the results for the caspase-3 activation in assay [7], in assay [10] and in assay [11] were 1.08%, 0.654% and 0.142%, respectively. Also, the compound was classed as inactive in assay [17], in [18] and in assay [14].

Consider `O=c1[nH]cnc2c1ncn2[C@H]1CC[C@@H](CO)O1`, for which the Potency result in assay [5], in assay [6], in [8], in [9], in assay [12] and in assay [13] was “inactive” each time. In addition, the Potency result in assay [15] and in [3] was “inactive” throughout. Also, the caspase-3 activation is 3.7% in [7], -0.684% in assay [10] and 0.398% in assay [11]. Moreover, the compound was called inactive in assay [17], in assay [18] and in assay [14].

Take `CCn1cc(C(=O)O)c(=O)c2ccc(C)nc21`: the Potency entry in assay [5], in assay [6], in assay [8], in [9], in [12] and in assay [13] was “inactive” in each case. Besides, in [15], the Potency entry was “inactive”. Further, the caspase-3 activation in assay [7] is 0.304%; in [10], -0.0498%; in [11], -0.698%. For the same compound, the compound was called inactive in assay [17], in [18] and in assay [14].

As for `COc1ccc2c3c1OC1C[C@@H](O)C=C[C@@]31CCN(C)C2` (stereo partly specified), the call in assay [1] was inactive.
